Measurements taken from publication PMC8384837, “Expanding the binding specificity for RNA recognition by a PUF domain”.
Numbering of substitutions follows the chain as printed.

What was measured:
Test in all cases: yeast three-hybrid, YBZ-1, SC-Leu-His + 0.5 mM 3-AT, 4 days
Conditions in all cases: tags: N-Gal4 AD-HA kept; label: inside an RPR1-promoter hybrid RNA with tandem MS2 sites; ssRNA
PUM1 PUF domain R4-SRR = PUM1 PUF domain R4-SRR (Homo sapiens, UniProt Q14671 828-1176, N971S;H972R;Q975R)
Summary of the method: (§1)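 Pumilio-1 PUF domain libraries, randomized at the three base-contacting residues of each repeat, were co-expressed with matching RNA elements from a centromeric plasmid in strain YBZ-1, which carries a LexA–MS2 coat fusion and a HIS3 reporter. Transformants grew for four days on SC-Leu (input) or on SC-Leu-His + 0.5 mM 3-AT (selection), and the repeat regions were PCR-amplified and Illumina-sequenced. The interaction score is the log change in variant frequency from input to selection. That logarithm is base 2, with a pseudocount of 1 where a variant was absent.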

PUM1 PUF domain R4-ARA = PUM1 PUF domain R4-ARA (Homo sapiens, UniProt Q14671 828-1176, N971A;H972R;Q975A)
Summary of the method: as §1

PUM1 PUF domain R6-QWG = biological target: T1, PUM1 PUF domain R6-QWG (Homo sapiens, UniProt Q14671 828-1176, N1043Q;Y1044W;Q1047G)
T1 sequence: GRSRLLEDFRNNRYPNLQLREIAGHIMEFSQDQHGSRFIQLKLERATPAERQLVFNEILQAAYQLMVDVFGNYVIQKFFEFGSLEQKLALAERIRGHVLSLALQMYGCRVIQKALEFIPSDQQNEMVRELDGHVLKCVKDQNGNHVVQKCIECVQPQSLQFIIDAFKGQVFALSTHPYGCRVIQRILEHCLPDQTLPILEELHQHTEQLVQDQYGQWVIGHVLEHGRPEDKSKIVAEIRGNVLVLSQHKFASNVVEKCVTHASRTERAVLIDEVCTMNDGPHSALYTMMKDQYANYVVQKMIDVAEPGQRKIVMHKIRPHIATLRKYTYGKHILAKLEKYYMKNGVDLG
Summary of the method: as §1

PUM1 PUF domain R6-TYR = biological target: T2, PUM1 PUF domain R6-TYR (Homo sapiens, UniProt Q14671 828-1176, N1043T;Q1047R)
T2 sequence: T1 sequence with Q216T, W217Y, G220R
Summary of the method: as §1

PUM1 PUF domain R3-RPA = PUM1 PUF domain R3-RPA (Homo sapiens, UniProt Q14671 828-1176, C935R;R936P;Q939A)
Summary of the method: as §1

PUM1 PUF domain R4-TRT = PUM1 PUF domain R4-TRT (Homo sapiens, UniProt Q14671 828-1176, N971T;H972R;Q975T)
Summary of the method: as §1

PUM1 PUF domain R3-AFG = PUM1 PUF domain R3-AFG (Homo sapiens, UniProt Q14671 828-1176, C935A;R936F;Q939G)
Summary of the method: as §1

PUM1 PUF domain R5-CSR = PUM1 PUF domain R5-CSR (Homo sapiens, UniProt Q14671 828-1176, R1008S;Q1011R)
Summary of the method: as §1

PUM1 PUF domain R8-PRR = PUM1 PUF domain R8-PRR (Homo sapiens, UniProt Q14671 828-1176, N1122P;Y1123R;Q1126R)
Summary of the method: as §1

PUM1 PUF domain R1-RWQ = PUM1 PUF domain R1-RWQ (Homo sapiens, UniProt Q14671 828-1176, S863R;R864W)
Summary of the method: as §1

PUM1 PUF domain R1-KKR = PUM1 PUF domain R1-KKR (Homo sapiens, UniProt Q14671 828-1176, S863K;R864K;Q867R)
Summary of the method: as §1

PUM1 PUF domain R3-TSE = PUM1 PUF domain R3-TSE (Homo sapiens, UniProt Q14671 828-1176, C935T;R936S;Q939E)
Summary of the method: as §1

PUM1 PUF domain R6-HWC = biological target: T3, PUM1 PUF domain R6-HWC (Homo sapiens, UniProt Q14671 828-1176, N1043H;Y1044W;Q1047C)
T3 sequence: T1 sequence with Q216H, G220C
Summary of the method: as §1

PUM1 PUF domain R8-KRY = PUM1 PUF domain R8-KRY (Homo sapiens, UniProt Q14671 828-1176, N1122K;Y1123R;Q1126Y)
Summary of the method: as §1

PUM1 PUF domain R7-GVD = PUM1 PUF domain R7-GVD (Homo sapiens, UniProt Q14671 828-1176, S1079G;N1080V;E1083D)
Summary of the method: as §1

PUM1 PUF domain R7-RPI = PUM1 PUF domain R7-RPI (Homo sapiens, UniProt Q14671 828-1176, S1079R;N1080P;E1083I)
Summary of the method: as §1

PUM1 PUF domain R5-RQV = PUM1 PUF domain R5-RQV (Homo sapiens, UniProt Q14671 828-1176, C1007R;R1008Q;Q1011V)
Summary of the method: as §1

PUM1 PUF domain R5-LNT = PUM1 PUF domain R5-LNT (Homo sapiens, UniProt Q14671 828-1176, C1007L;R1008N;Q1011T)
Summary of the method: as §1

PUM1 PUF domain R5-RQW = PUM1 PUF domain R5-RQW (Homo sapiens, UniProt Q14671 828-1176, C1007R;R1008Q;Q1011W)
Summary of the method: as §1

PUM1 PUF domain R5-GVD = PUM1 PUF domain R5-GVD (Homo sapiens, UniProt Q14671 828-1176, C1007G;R1008V;Q1011D)
Summary of the method: as §1

Sequence: GGCUAGAACUAGUGGAUCCCCCGGCGCCCGGCGGCUCGAGCCCGGGUAAGUGUACAUAGUCUGCAUGCCGCCGGGCGCCAUGCCUGCAGGUCGACUCUAGAAAACAUG
- binding signal (PUM1 PUF domain R4-SRR): 4.09 log2 enrichment (interaction score)
- binding signal (PUM1 PUF domain R4-ARA): 2.79 log2 enrichment (interaction score)

Sequence: GGCUAGAACUAGUGGAUCCCCCGGCGCCCGGCGGCUCGAGCCCGGGUAAGUGUAAAUAGUCUGCAUGCCGCCGGGCGCCAUGCCUGCAGGUCGACUCUAGAAAACAUG
- binding signal (PUM1 PUF domain R6-QWG): 5.49 log2 enrichment (interaction score)
- binding signal (PUM1 PUF domain R6-TYR): 5.51 log2 enrichment (interaction score)
- binding signal (PUM1 PUF domain R3-RPA): 0.97 log2 enrichment (interaction score)
- binding signal (PUM1 PUF domain R4-TRT): 2.59 log2 enrichment (interaction score)
- binding signal (PUM1 PUF domain R3-AFG): 3.62 log2 enrichment (interaction score)
- binding signal (PUM1 PUF domain R4-ARA): 3.7 log2 enrichment (interaction score)
- binding signal (PUM1 PUF domain R5-CSR): 1.42 log2 enrichment (interaction score)
- binding signal (PUM1 PUF domain R8-PRR): 3.57 log2 enrichment (interaction score)

Sequence: GGCUAGAACUAGUGGAUCCCCCGGCGCCCGGCGGCUCGAGCCCGGGUAAGUGCAAAUAGUCUGCAUGCCGCCGGGCGCCAUGCCUGCAGGUCGACUCUAGAAAACAUG
- binding signal (PUM1 PUF domain R6-TYR): 5.11 log2 enrichment (interaction score)

Sequence: GGCUAGAACUAGUGGAUCCCCCGGCGCCCGGCGGCUCGAGCCCGGGUAAGUGUAAAUGGUCUGCAUGCCGCCGGGCGCCAUGCCUGCAGGUCGACUCUAGAAAACAUG
- binding signal (PUM1 PUF domain R1-RWQ): 2.2 log2 enrichment (interaction score)

Sequence: GGCUAGAACUAGUGGAUCCCCCGGCGCCCGGCGGCUCGAGCCCGGGUAAGUGUAAUUAGUCUGCAUGCCGCCGGGCGCCAUGCCUGCAGGUCGACUCUAGAAAACAUG
- binding signal (PUM1 PUF domain R3-RPA): 3.99 log2 enrichment (interaction score)
- binding signal (PUM1 PUF domain R3-AFG): 1.51 log2 enrichment (interaction score)

Sequence: GGCUAGAACUAGUGGAUCCCCCGGCGCCCGGCGGCUCGAGCCCGGGUAAGUGUAAAUCGUCUGCAUGCCGCCGGGCGCCAUGCCUGCAGGUCGACUCUAGAAAACAUG
- binding signal (PUM1 PUF domain R1-KKR): 6.78 log2 enrichment (interaction score)
- binding signal (PUM1 PUF domain R1-RWQ): 6.93 log2 enrichment (interaction score)

Sequence: GGCUAGAACUAGUGGAUCCCCCGGCGCCCGGCGGCUCGAGCCCGGGUAAGUGUAAGUAGUCUGCAUGCCGCCGGGCGCCAUGCCUGCAGGUCGACUCUAGAAAACAUG
- binding signal (PUM1 PUF domain R3-TSE): 4.66 log2 enrichment (interaction score)
- binding signal (PUM1 PUF domain R3-AFG): 0.76 log2 enrichment (interaction score)

Sequence: GGCUAGAACUAGUGGAUCCCCCGGCGCCCGGCGGCUCGAGCCCGGGUAAGUGUAAAUUGUCUGCAUGCCGCCGGGCGCCAUGCCUGCAGGUCGACUCUAGAAAACAUG
- binding signal (PUM1 PUF domain R1-KKR): 7.39 log2 enrichment (interaction score)
- binding signal (PUM1 PUF domain R1-RWQ): 7.23 log2 enrichment (interaction score)

Sequence: GGCUAGAACUAGUGGAUCCCCCGGCGCCCGGCGGCUCGAGCCCGGGUAAGUGAAAAUAGUCUGCAUGCCGCCGGGCGCCAUGCCUGCAGGUCGACUCUAGAAAACAUG
- binding signal (PUM1 PUF domain R6-QWG): 3.38 log2 enrichment (interaction score)
- binding signal (PUM1 PUF domain R6-HWC): 6.25 log2 enrichment (interaction score)

Sequence: GGCUAGAACUAGUGGAUCCCCCGGCGCCCGGCGGCUCGAGCCCGGGUAAGCGUAAAUAGUCUGCAUGCCGCCGGGCGCCAUGCCUGCAGGUCGACUCUAGAAAACAUG
- binding signal (PUM1 PUF domain R8-KRY): 3.46 log2 enrichment (interaction score)
- binding signal (PUM1 PUF domain R8-PRR): 4.08 log2 enrichment (interaction score)

Sequence: GGCUAGAACUAGUGGAUCCCCCGGCGCCCGGCGGCUCGAGCCCGGGUAAGUGUAUAUAGUCUGCAUGCCGCCGGGCGCCAUGCCUGCAGGUCGACUCUAGAAAACAUG
- binding signal (PUM1 PUF domain R4-ARA): 1.69 log2 enrichment (interaction score)

Sequence: GGCUAGAACUAGUGGAUCCCCCGGCGCCCGGCGGCUCGAGCCCGGGUAAGUUUAAAUAGUCUGCAUGCCGCCGGGCGCCAUGCCUGCAGGUCGACUCUAGAAAACAUG
- binding signal (PUM1 PUF domain R7-GVD): 2.75 log2 enrichment (interaction score)
- binding signal (PUM1 PUF domain R7-RPI): 2.52 log2 enrichment (interaction score)

Sequence: GGCUAGAACUAGUGGAUCCCCCGGCGCCCGGCGGCUCGAGCCCGGGUAAGUGUUAAUAGUCUGCAUGCCGCCGGGCGCCAUGCCUGCAGGUCGACUCUAGAAAACAUG
- binding signal (PUM1 PUF domain R5-RQV): 4.22 log2 enrichment (interaction score)
- binding signal (PUM1 PUF domain R5-LNT): 4.04 log2 enrichment (interaction score)
- binding signal (PUM1 PUF domain R5-RQW): 2.23 log2 enrichment (interaction score)

Sequence: GGCUAGAACUAGUGGAUCCCCCGGCGCCCGGCGGCUCGAGCCCGGGUAAGUGUGAAUAGUCUGCAUGCCGCCGGGCGCCAUGCCUGCAGGUCGACUCUAGAAAACAUG
- binding signal (PUM1 PUF domain R5-GVD): 5.11 log2 enrichment (interaction score)

Sequence: GGCUAGAACUAGUGGAUCCCCCGGCGCCCGGCGGCUCGAGCCCGGGUAAGUCUAAAUAGUCUGCAUGCCGCCGGGCGCCAUGCCUGCAGGUCGACUCUAGAAAACAUG
- binding signal (PUM1 PUF domain R7-RPI): 0.71 log2 enrichment (interaction score)

Sequence: GGCUAGAACUAGUGGAUCCCCCGGCGCCCGGCGGCUCGAGCCCGGGUAAGUGUCAAUAGUCUGCAUGCCGCCGGGCGCCAUGCCUGCAGGUCGACUCUAGAAAACAUG
- binding signal (PUM1 PUF domain R5-RQV): 4.73 log2 enrichment (interaction score)
- binding signal (PUM1 PUF domain R5-RQW): 1.8 log2 enrichment (interaction score)
- binding signal (PUM1 PUF domain R5-CSR): 4.8 log2 enrichment (interaction score)
